Experimental findings from PubChem BioAssay are described below.

The structures appear in SMILES notation. Several values for one entry are separate records, joined by “and”; a condition that tells them apart may be missing. Equal values may be shown once. For some of these results: Results with a measured potency or affinity are listed apart. Activity calls are given as the source filed them.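 The calls were made as follows, unless noted: active = compounds killing one labelled cell type while sparing the other, by normalised counts and ratio limits, not self-fluorescent; inactive = the rest.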

The nature of assay [1]: EMT-state selective cytotoxicity in co-culture – imaging, PC-3E GFP, TEM4-18 mCherry, primary screen (AID 1345086).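 As to all read-outs here: cells exposed to compound for 72 h before imaging.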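 As to red/green cell ratio (normalised): normalised mesenchymal count divided by normalised epithelial count so high means epithelial killing.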 The note with it: PC-3E GFP / TEM4-18 mCherry co-culture, imaging cell counts, at 1 µM; for red/green cell ratio (normalised): actives lie on both sides.
Assay [2] relates to Aerobactin synthetase IucA (Klebsiella pneumoniae hvKP1). The experiment in a line: IucA enzyme inhibition, primary screen, biochemical, Spectrum library (AID 1346200; call rule not given here;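 also: 100% = wells without compound and 0% = wells lacking enzyme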). The note with it: malachite green pyrophosphate, A620, at 8 µM, stronger effect = lower value.
Assay [3] is described as follows: blockers of polyQ-driven CASP3 activation – cell-based (AID 1583). The following applies: polyglutamine-induced caspase-3 activation, cell assay; stronger effect = higher value;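 tested at 10 µM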.
A short description of assay [4]: yeast 75Q aggregation reduction – 75Q-TubU reporter (AID 1593). The note with it: Yeast 75Q polyglutamine aggregation reporter.
A short description of assay [5]: restoration of touch response, mutant HTT neurons – whole organism, C. elegans mechanosensory neurons, N-terminal huntingtin (AID 1599). The note with it: C. elegans polyQ-huntingtin mechanosensory neurons, stronger effect = higher value.
A short description of assay [6]: blockers of cytochrome c efflux from mitochondria – biochemical, purified mitochondria (AID 1603).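 Also: mouse liver mitochondria challenged with calcium chloride; signal normalized to the plate average as 100%.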 The following applies: stronger effect = lower value.
The nature of assay [7]: polyglutamine aggregate formation blockers (AID 1604). The note with it: polyglutamine-induced protein aggregation inhibition assay; stronger effect = higher value; tested at 2.5 µM.
Assay [8] in a line: glutamate transport activators, MN-1 cells, MN-1 cell line (AID 1612).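 Also: tested at 1 µM final; 0% = mean of DMSO vehicle wells on each plate; positive means more glutamate uptake than control and negative means less.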 The following applies: MN-1 motor neuron cells, stronger effect = higher value.
A short description of assay [9]: 75Q-TubH aggregate inhibition, S. cerevisiae, yeast (AID 1616). The following applies: S. cerevisiae 75Q-TubH polyglutamine aggregation suppression; stronger effect = higher value.
Assay [10] can be described thus: P. berghei load reduction in hepatocytes – cell-based, HepG2, luciferase luminescence, HepG2 viability, primary screen (AID 624349; in the data active = parasite load remaining mostly below about 12%, no sharp cut-off; inactive = mostly above about 10%;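 also: 100% = mean of DMSO negative control wells on the same plate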). The following applies: P. berghei liver stage in HepG2, luciferase luminescence, concentration not given here; parasite load remaining: stronger effect = lower value; viability: measured here: HepG2 viability without parasites.
Assay [11] can be described thus: viability loss with induced miR-34 in A549 – imaging, A549 dox-inducible miR-34, nuclei and caspase counts, primary screen (AID 1347080;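 active = compounds whose cell count with miR-34 switched on is under 0.7 times the count with it off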). The following applies: A549 miR-34 inducible, Hoechst nuclei count, 48 h.
Assay [12] deals with Mitogen-activated protein kinase 7 (Homo sapiens) (UniProt Q13164). The experiment in a line: Gal4-ERK5 driven luciferase induction – cell-based, HTS, primary screen (AID 1508626;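 active = luciferase signal above three times the same-plate solvent-only control wells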;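 also: luciferase driven by Gal4-ERK5 fusion binding five Gal4 sites before minimal TATA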). The following applies: HeLa Gal4-ERK5 transactivation, 18 h, at 5 µM, stronger effect = higher value.
Setting [13] is: measured here: epithelial PC-3E GFP cell survival.
The mark [14] stands for this setting: measured here: mesenchymal TEM4-18 mCherry cell survival.
The mark [15] stands for this setting: measured here: relative caspase fold change +Dox/-Dox.
Setting [16] is: measured here: total cells with miR-34 induction, stronger effect = lower value.
Setting [17] is: measured here: total cells without miR-34 induction.

Mitogen-activated protein kinase 7 (Homo sapiens), sequence (Q13164 whole entry, looked up, the tested form may be a part): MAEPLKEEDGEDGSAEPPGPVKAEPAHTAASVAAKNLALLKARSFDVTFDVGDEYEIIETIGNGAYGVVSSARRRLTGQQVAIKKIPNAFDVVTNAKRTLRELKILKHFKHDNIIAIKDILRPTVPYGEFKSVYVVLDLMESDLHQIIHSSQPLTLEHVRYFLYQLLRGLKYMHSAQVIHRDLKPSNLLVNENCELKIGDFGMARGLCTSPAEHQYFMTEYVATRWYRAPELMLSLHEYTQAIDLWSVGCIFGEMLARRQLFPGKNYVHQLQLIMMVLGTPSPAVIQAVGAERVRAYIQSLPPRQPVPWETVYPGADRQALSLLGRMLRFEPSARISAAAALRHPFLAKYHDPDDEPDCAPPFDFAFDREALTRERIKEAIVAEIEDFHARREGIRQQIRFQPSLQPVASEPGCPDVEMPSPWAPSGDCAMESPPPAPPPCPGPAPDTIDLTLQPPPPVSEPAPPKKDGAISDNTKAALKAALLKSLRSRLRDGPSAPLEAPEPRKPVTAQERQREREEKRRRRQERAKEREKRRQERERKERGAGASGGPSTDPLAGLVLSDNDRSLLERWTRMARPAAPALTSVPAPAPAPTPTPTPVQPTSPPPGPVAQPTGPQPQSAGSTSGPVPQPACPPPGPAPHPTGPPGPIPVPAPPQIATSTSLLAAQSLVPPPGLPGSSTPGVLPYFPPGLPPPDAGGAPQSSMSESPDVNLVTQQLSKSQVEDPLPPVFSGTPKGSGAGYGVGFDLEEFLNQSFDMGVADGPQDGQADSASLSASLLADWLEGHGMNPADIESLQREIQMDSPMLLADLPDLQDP

Take `CC(=O)O[C@H]1C(=O)[C@@]2(C)C([C@H](OC(=O)c3ccccc3)[C@]3(O)C[C@H](O)C(C)=C1C3(C)C)[C@]1(OC(C)=O)CO[C@@H]1C[C@@H]2O` (stereo partly specified): the red/green cell ratio (normalised) in assay [1] is 0.91 (inactive). The normalised cell number in assay [1] (setting [13]) worked out at 0.99; in assay [1] (setting [14]), 0.9. Further, the activity remaining in [2] was 96.8% (inactive).

In [3], `C=C[C@H]1CN2CC[C@H]1C[C@@H]2[C@@H](OC(=O)OCC)c1ccnc2ccc(OC)cc12` displayed an inhibition of 11.7%. Besides, the score in assay [4] came out at 1.24. This compound also returned a rescue above control in assay [5] of 17. Further, the cytochrome c release ratio in assay [6] came out at 1.43. The compound further returned an inhibition of aggregation in assay [7] of 70.5%. Further, the glutamate uptake change in assay [8] was found to be 9.82%. Also, in assay [9], the aggregation suppression score amounted to 1.15. In addition, the parasite load remaining in assay [10] was 53% (inactive). In [10], this compound came in with a viability of 91.4%. Further, the red/green cell ratio (normalised) in assay [1] was 1.15 (inactive). The normalised cell number in assay [1] (setting [13]) came out at 0.67; in assay [1] (setting [14]), 0.77. Moreover, the activity remaining in assay [2] is 98.2% (inactive). Moreover, the fold change in assay [11] (stronger effect = lower value) is 0.94 (inactive); in assay [11] (setting [15]), 1.23. Moreover, the cell count in [11] (setting [16]) was found to be 11100; in assay [11] (setting [17]) it was 11800.

In the case of `CNC(C)[C@H](O)c1ccccc1` (stereo partly specified), in assay [10], the parasite load remaining was 77% (inactive) and the viability amounted to 74.2%. In addition, in assay [1], the red/green cell ratio (normalised) is 1.42 (inactive). In addition, in assay [1] (setting [13]), the normalised cell number was found to be 0.95. The compound also came in with a normalised cell number in assay [1] (setting [14]) of 1.35. Further, the activity remaining in [2] is 87.2% (inactive). In addition, the luciferase signal in assay [12] is 52 AU (inactive).

`C#CC1(O)CCC2C3CCC4=CC(=O)CCC4(C)C3CCC21C` (stereo unspecified): in assay [3], the inhibition is 4.95%. Further, the score in assay [4] turned out to be 0.22. Moreover, in [5], the rescue above control stood at 3.19. Further, in assay [6], the cytochrome c release ratio came out at 0.95. The compound further came in with an inhibition of aggregation in assay [7] of 63.6%. In [8], this compound came in with a glutamate uptake change of 12.9%. Moreover, in assay [9], the aggregation suppression score is 1.19. For the same compound, in assay [10], the parasite load remaining is 62% (inactive) and 21.3% (inactive). Besides, the viability in assay [10] is 93.9% and 81%. Further, in [1], the red/green cell ratio (normalised) was 0.77 (inactive). Besides, the normalised cell number in [1] (setting [13]) amounted to 1.21; in [1] (setting [14]), 0.93. The activity remaining in [2] is 112% (inactive). Also, the fold change in assay [11] (stronger effect = lower value) was 0.935 (inactive); in assay [11] (setting [15]), 2.1. In addition, the figures for the cell count in [11] (setting [16]) and in assay [11] (setting [17]) were 10400 and 11100, respectively.

In the case of `CN1CCc2cc3c(cc2[C@H]1C1OC(=O)c2c1ccc1c2OCO1)OCO3` (stereo partly specified), in [1], the red/green cell ratio (normalised) is 1.02 (inactive). Further, the values for the normalised cell number in [1] (setting [13]) and in [1] (setting [14]) were 0.99 and 1, respectively. The activity remaining in assay [2] was 121% (inactive).

For the compound `O=C(NC(=O)c1c(F)cccc1F)Nc1ccc(Cl)cc1`, in [1], the red/green cell ratio (normalised) was 1 (inactive). Further, the normalised cell number in [1] (setting [13]) and in [1] (setting [14]) was 0.99 in each case. The activity remaining in assay [2] was 122% (inactive). In [12], the luciferase signal was 32 AU (inactive).

For `CCC(=O)O[C@H]1CCC2C3CCC4=CC(=O)CC[C@]4(C)C3CC[C@@]21C` (stereo partly specified), the inhibition in assay [3] amounted to 28.2%. In [4], the score was found to be 0.18. Also, in [5], the rescue above control is -2.54. Further, the cytochrome c release ratio in assay [6] is 0.85. Further, in assay [7], the inhibition of aggregation was 35.3%. The compound also came in with a glutamate uptake change in assay [8] of 14.3%. This compound yielded an aggregation suppression score in [9] of 0.523. In addition, in [10], the parasite load remaining is 54.4% (inactive). In assay [10], the viability stood at 99.7%. Besides, the red/green cell ratio (normalised) in assay [1] is 1.2 (inactive). Moreover, the results for the normalised cell number in assay [1] (setting [13]) and in assay [1] (setting [14]) were 1.23 and 1.48, respectively. In addition, the activity remaining in [2] was 108% (inactive). The figures for the fold change in assay [11] (stronger effect = lower value) and in assay [11] (setting [15]) were 0.927 (inactive) and 4.54, respectively. Also, the cell count in assay [11] (setting [16]) worked out at 10500; in assay [11] (setting [17]) it was 11300.

`CC[C@@]1(O)C[C@H](O[C@H]2C[C@H](N(C)C)[C@H](O)[C@H](C)O2)c2c(cc3c(c2O)C(=O)c2c(O)ccc(O)c2C3=O)[C@H]1C(=O)OC`: the red/green cell ratio (normalised) in assay [1] was 0.85 (inactive). In addition, the normalised cell number in [1] (setting [13]) stood at 1.07; in [1] (setting [14]), 0.9. The activity remaining in assay [2] is 96.8% (inactive). The luciferase signal in assay [12] was 32 AU (inactive).

As usually defined, the inhibition is the share of the control response that was lost under treatment. The viability is a per cent measure of how many cells are alive, often set against a control.
